Data taken from ChEMBL document CHEMBL1157539, “Thousands of chemical starting points for antimalarial lead identification” (Nature, 2010).

Tests used:
Format in all cases: functional
[1] = system: Plasmodium falciparum; test: GSK_TCMDC: Inhibition of Plasmodium falciparum 3D7 in whole red blood cells, using parasite LDH activity as an index of growth. Test compounds present at 2uM
[2] = system: Plasmodium falciparum; test: GSK_TCMDC: Inhibition of Plasmodium falciparum Dd2 in whole red blood cells, using parasite LDH activity as an index of growth. Test compounds present at 2uM
[3] = system: HepG2; test: GSK_TCMDC: Percent inhibition of human HepG2 cell line. Test compounds present at 10uM.

Compound: CCCCC1(c2ccc(F)cc2)NC(=O)N(CC(=O)c2cc(C)n(Cc3ccco3)c2C)C1=O (stereo unspecified)
- Inhibition [1]: 82%
- Inhibition [2]: 28%
- Inhibition [3]: 6%

Compound: O=C(NCCN1CCC(c2ccncc2)CC1)c1cccc(Nc2nccc(Nc3ccc(Oc4ccccc4)cc3)n2)c1
- Inhibition [1]: 100%
- Inhibition [2]: 91%
- Inhibition [3]: 60%

Compound: N#Cc1ccc(-c2ccc(C(=O)NCCCCN3CCC(n4cnc5ccccc54)CC3)cc2)cc1
- Inhibition [1]: 94%
- Inhibition [2]: 2%
- Inhibition [3]: 15%

Compound: CN(C)c1ccc(-c2csc(C(=O)NCC3CCN(CC4CCCCC4)C3)c2)cc1.O=C(O)C(F)(F)F (stereo unspecified)
- Inhibition [1]: 86%
- Inhibition [2]: 28%
- Inhibition [3]: 35%

Compound: CC(=O)Nc1cccc(C(=O)Nc2ccc(-c3cccc(-c4nc5cc(F)ccc5[nH]4)c3)cc2)c1
- Inhibition [1]: 96%
- Inhibition [2]: 8%
- Inhibition [3]: 90%

Compound: CCOc1c(CNCCCNc2nc3ccccc3[nH]2)cc(Br)cc1OC.Cl
- Inhibition [1]: 99%
- Inhibition [2]: 0%
- Inhibition [3]: 29%

Compound: CCN(CC)CCNc1ccnc2[nH]c3ccc(Cl)cc3c12
- Inhibition [1]: 100%
- Inhibition [2]: 92%
- Inhibition [3]: 3%

Compound: CCOC(=O)N1CCC(NC(=O)c2ccc(C(C)(C)C)cc2OC)CC1
- Inhibition [1]: 88%
- Inhibition [2]: 0%
- Inhibition [3]: 0%

Compound: CCc1cn(C)c2c(N3CCCC3=O)cc(C(=O)N[C@@H](Cc3ccccc3)[C@H](O)CNC(C)(C)CCCC(C)C)cc12
- Inhibition [1]: 97%
- Inhibition [2]: 98%
- Inhibition [3]: 15%

Compound: COc1nc2c(CCN3CC[C@H](NCc4cc(C#N)c5c(c4)OCCO5)[C@H](O)C3)ccnc2cc1F
- Inhibition [1]: 95%
- Inhibition [2]: 41%
- Inhibition [3]: 18%

Compound: CN1CCN(c2ccnc3ccc(NC(=O)Nc4ccc(Cl)c(Cl)c4)cc23)CC1
- Inhibition [1]: 97%
- Inhibition [2]: 17%
- Inhibition [3]: 0%

Compound: Oc1cccc2ccc(Nc3ccccn3)nc12
- Inhibition [1]: 99%
- Inhibition [2]: 93%
- Inhibition [3]: 72%

Compound: O=C(CCCCCNC(=O)c1ccc(O)c(-c2ccc(Cl)c(Cl)c2)c1)NCCN1CCCCC1
- Inhibition [1]: 93%
- Inhibition [2]: 1%
- Inhibition [3]: 0%

Compound: Fc1ccc2[nH]c3c(NCCN4CCCCC4)ncnc3c2c1
- Inhibition [1]: 99%
- Inhibition [2]: 44%
- Inhibition [3]: 24%

Compound: O=C1C(=Cc2cc(Cc3ccccc3)ccc2O)SC(=S)N1Cc1ccccc1
- Inhibition [1]: 98%
- Inhibition [2]: 53%
- Inhibition [3]: 16%

Compound: CCOc1cc2ncnc(Nc3ccc(OCc4ccccc4F)c(Cl)c3)c2cc1OCC.Cl
- Inhibition [1]: 100%
- Inhibition [2]: 74%
- Inhibition [3]: 4%

Compound: CN1CCC(NCc2ccc(-c3ccc(C(F)(F)F)cc3)cc2)CC1
- Inhibition [1]: 99%
- Inhibition [2]: 71%
- Inhibition [3]: 54%

Compound: Cl.Oc1ccc2[nH]c(-c3cccs3)nc2c1CN1CCC(O)(c2ccccc2)CC1
- Inhibition [1]: 93%
- Inhibition [2]: 69%
- Inhibition [3]: 10%

Compound: O=S(=O)(Nc1cccc(CCN2CCC(N3CCCCC3)CC2)c1)c1ccc(Oc2ccccc2)nc1
- Inhibition [1]: 99%
- Inhibition [2]: 0%
- Inhibition [3]: 8%

Compound: CC(=O)Nc1ccc(CN2CCC(NC(=O)c3ccc(-c4ccc(N(C)C)cc4)s3)CC2)cc1.O=C(O)C(F)(F)F
- Inhibition [1]: 100%
- Inhibition [2]: 57%
- Inhibition [3]: 20%

Compound: CN1CCC(N2CCN(CCOc3cc(NC(=O)/C=C/c4ccccc4Cl)ccc3Br)CC2)CC1.O=C(O)C(=O)O
- Inhibition [1]: 100%
- Inhibition [2]: 99%
- Inhibition [3]: 36%

Compound: COc1ccccc1N1CCN(CCCCNC(=O)c2ccc(NC(=O)c3ccc(OC(F)(F)F)cc3)cc2)CC1.Cl
- Inhibition [1]: 100%
- Inhibition [2]: 39%
- Inhibition [3]: 29%

Compound: CCn1c(Cc2ccccc2)nnc1SCC(=O)N1c2ccccc2Sc2ccccc21
- Inhibition [1]: 99%
- Inhibition [2]: 96%
- Inhibition [3]: 0%

Compound: Br.CC1(C)NC(N)=NC(=N)N1OCCCOc1ccc(N)cc1
- Inhibition [1]: 96%
- Inhibition [2]: 95%
- Inhibition [3]: 66%

Compound: CCCCCC(C)C(C)c1cc(O)c2c(c1)OC(C)(C)C=C2c1cc[n+]([O-])cc1 (stereo unspecified)
- Inhibition [1]: 91%
- Inhibition [2]: 2%
- Inhibition [3]: 11%

Compound: N#Cc1ccc(-c2ccc(C(=O)NCCCCN3CCC(c4ccc5c(c4OCc4ccncc4)CCCC5)CC3)cc2)cc1
- Inhibition [1]: 81%
- Inhibition [2]: 57%
- Inhibition [3]: 41%

Compound: COc1ccc(C2SCC(=O)N2CCc2ccc(OC)c(OC)c2)cc1 (stereo unspecified)
- Inhibition [1]: 96%
- Inhibition [2]: 2%
- Inhibition [3]: 19%

Compound: COc1cc(OC)c(NC(=O)COc2ccc(C)cc2)cc1Cl
- Inhibition [1]: 86%
- Inhibition [2]: 90%
- Inhibition [3]: 0%

Compound: O=C(Nc1cccc(-c2ccc(CN3CCCC3)cc2)c1)c1ccc(F)cc1.O=C(O)C(F)(F)F
- Inhibition [1]: 92%
- Inhibition [2]: 9%
- Inhibition [3]: 23%

Compound: CCN(CC)CC#Cc1ccc2[nH]c(C)c(Cl)c(=O)c2c1
- Inhibition [1]: 96%
- Inhibition [2]: 95%
- Inhibition [3]: 11%

Compound: CCOc1ccc(C=CC(=O)Nc2ccc3nc(N4CCN(C)CC4)cc(C)c3c2)cc1OC
- Inhibition [1]: 100%
- Inhibition [2]: 70%
- Inhibition [3]: 0%

Compound: Cc1cccc2nc(-c3ccc(-c4cccc(CNCCc5ccncc5)c4)cc3)[nH]c12.O=C(O)C(F)(F)F
- Inhibition [1]: 100%
- Inhibition [2]: 95%
- Inhibition [3]: 28%
